In PubChem BioAssay (EPA / NIEHS):
Inconclusive results are not listed. Activity calls are given as the source filed them. Rule for the calls, unless noted: active = hit-call score of the fitted dose curve at least 0.9, where 1 is the maximum; inconclusive = response in the unintended direction; inactive = score below 0.9.

molecular target: Cellular tumor antigen p53 (Homo sapiens) (UniProt P04637); assay: TOX21_p53_BLA_p5_ratio: Tox21 HCT-116 p53 Agonism Beta-lactamase Assay, Ratio, Phase 5 (AID 2283599)
Summary of the method: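 Beta-lactamase reporter ratio (blue 460 nm over green 530 nm, 405 nm excitation) after 2 h CCF4-AM loading, in HCT-116 cells exposed 16 h at 37 C to compounds pinned at 217-fold dilution. Increases relative to DMSO baseline scored.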

Sequence of Cellular tumor antigen p53 (Homo sapiens) (P04637 whole entry, looked up): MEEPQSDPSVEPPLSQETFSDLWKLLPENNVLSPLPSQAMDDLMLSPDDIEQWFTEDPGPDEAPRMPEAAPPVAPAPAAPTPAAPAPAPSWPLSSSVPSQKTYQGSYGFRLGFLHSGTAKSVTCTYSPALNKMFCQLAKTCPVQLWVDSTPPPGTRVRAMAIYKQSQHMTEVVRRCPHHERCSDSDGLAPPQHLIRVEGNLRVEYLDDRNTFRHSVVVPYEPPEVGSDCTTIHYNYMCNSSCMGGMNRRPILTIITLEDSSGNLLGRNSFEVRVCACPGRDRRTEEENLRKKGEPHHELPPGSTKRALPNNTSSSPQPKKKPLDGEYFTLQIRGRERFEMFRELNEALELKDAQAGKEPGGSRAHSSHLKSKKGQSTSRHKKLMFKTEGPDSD

Row | SMILES | outcome
1 | ClC(Cl)C(Cl)Cl | inactive
2 | CCCCCCCCCC(=O)O[C@H]1CC[C@H]2[C@@H]3CCC4=CC(=O)CC[C@]4(C)[C@H]3CC[C@]12C | inactive
3 | COc1ccccc1N1CCNCC1 | inactive
4 | COc1ccc2[nH]cc(CCN(C(C)C)C(C)C)c2c1 | inactive

tested on: not listed separately; assay: TOX21_p53_BLA_p5_viability: Viability Assessment in the Tox21 HCT-116 p53 Agonism Beta-lactamase Assay, Phase 5 (AID 2283600)
Summary of the method: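 HCT-116 p53 beta-lactamase reporter cells, 4000/well, were exposed to compound (pin transfer, 217-fold dilution) for 16 hours at 37C. Cellular ATP was read by CellTiter-Glo luminescence after 30 min at room temperature.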

Row | SMILES | outcome
5 | CN(CCO)CCO | inactive
6 | COc1ccccc1N1CCNCC1 | inactive
7 | O=C1Nc2ccc(Cl)cc2C(c2ccccc2Cl)=NC1O (stereo unspecified) | inactive
8 | NC(=O)c1cc([N+](=O)[O-])cc([N+](=O)[O-])c1 | inactive
9 | CCCN1CCC[C@@H]2Cc3[nH]ncc3C[C@H]21 | inactive

molecular target: Cellular tumor antigen p53 (Homo sapiens) (UniProt P04637); assay: TOX21_p53_BLA_p4_ratio: Tox21 HCT-116 p53 Agonism Beta-lactamase Assay, Ratio, Phase 4 (AID 2283601)
Summary of the method: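 Signal is the blue/green (460nm/530nm) ratio of cleaved versus uncleaved CCF4-AM substrate, read after 2 h substrate loading. Cells were HCT116 carrying the p53-responsive beta-lactamase reporter, dosed 16 h at 37C, 5% CO2; CellTiter-Glo measured in parallel.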

Row | SMILES | outcome
10 | C[C@]12CC[C@H]3[C@@H](CCC4=CC(=O)CC[C@@]43C)[C@@H]1CC[C@@H]2O | inactive
11 | CN(CCO)CCO | inactive
12 | ClC(Cl)C(Cl)Cl | inactive
13 | CCCCCCCCCC(=O)O[C@H]1CC[C@H]2[C@@H]3CCC4=CC(=O)CC[C@]4(C)[C@H]3CC[C@]12C | inactive
14 | O=C(O)CCCCCCNC1c2ccccc2CCc2ccccc21 | inactive
15 | COc1ccccc1N1CCNCC1 | inactive
16 | CCN(CC)CCc1c[nH]c2ccccc12 | inactive
17 | COc1ccc2[nH]cc(CCN(C(C)C)C(C)C)c2c1 | inactive
18 | CCN(Cc1ccc(Cl)nc1)/C(=C/[N+](=O)[O-])NC | inactive
19 | O=C1Nc2ccc(Cl)cc2C(c2ccccc2Cl)=NC1O (stereo unspecified) | inactive
20 | CN=C=O | inactive
21 | CCC1(C)CC(=O)NC(=O)C1 | inactive

read-out: xenobiotic metabolism (CYP2C9), CYP2C9 (gene 1559); assay: CLD_CYP2C9_6hr: CellzDirect (CLD) Gene Expression Assay for xenobiotic metabolism (CYP2C9) at 6 hours (AID 2283664)
Summary of the method: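 Primary human hepatocytes dosed daily with test chemicals at multiple concentrations; harvested at 6 h. CYP2C9 mRNA induction measured by qNPA chemiluminescence. Gain of signal fitted against 0.2% DMSO vehicle; cytotoxicity annotated from phase-contrast morphology.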

Row | SMILES | outcome
22 | CC1(C)C(C=C(Cl)Cl)C1C(=O)OCc1cccc(Oc2ccccc2)c1 (stereo unspecified) | inactive
23 | CCOC(=O)C(C)Oc1ccc(Oc2cnc3cc(Cl)ccc3n2)cc1 (stereo unspecified) | inactive
24 | CCCCCOC(=O)COc1cc(N2C(=O)C3=C(CCCC3)C2=O)c(F)cc1Cl | inactive

tested on: not listed separately; assay: ATG_M_32_XSP2: Attagene TRANS-FACTORIAL Multi-Species (XSP2) HepG2 Assay for M19 Transcription Factor (Internal Marker) (AID 2283826)
Summary of the method: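 HepG2 cells transiently transfected with GAL4-UAS reporter units; XSP2 panel included 3 nM 6-alpha-fluorotestosterone and 1.5 nM norgestrel for androgen receptor stimulation. Reporter mRNA read 24 h post-dosing by RT-PCR/capillary electrophoresis; fitted upward versus DMSO.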

Row | SMILES | outcome
25 | Oc1ccccc1Cc1ccccc1O | inactive
26 | c1ccc(B(c2ccccc2)c2ccccc2)cc1 | inactive
27 | O=C(Oc1ccccc1)c1ccc(O)cc1 | inactive
28 | CCCOC(=O)c1ccc(O)cc1 | inactive
29 | O=C(c1ccc(O)cc1)c1ccc(O)cc1O | inactive
30 | CCN(Cc1c(F)cccc1Cl)c1c([N+](=O)[O-])cc(C(F)(F)F)cc1[N+](=O)[O-] | inactive
31 | COc1ccc(C(=O)c2ccccc2)c(O)c1 | inactive
32 | O=P(OC(CCl)CCl)(OC(CCl)CCl)OC(CCl)CCl | inactive
33 | Oc1ccc2cc(SSc3ccc4cc(O)ccc4c3)ccc2c1 | inactive
34 | CCCCCCCCCCCCc1ccc(O)cc1 | inactive
35 | CC(C)(c1cc(Br)c(O)c(Br)c1)c1cc(Br)c(O)c(Br)c1 | inactive
36 | CC(C)(C)NC(=O)[C@H]1CC[C@H]2[C@@H]3CC[C@H]4NC(=O)C=C[C@]4(C)[C@H]3CC[C@]12C | inactive
37 | N#Cc1ccc(C2CCCc3cncn32)cc1 (stereo unspecified) | inactive
38 | O=c1cc(-c2ccccc2)oc2cc(O)cc(O)c12 | inactive
39 | CCCCCCCCCCCCN | inactive
40 | CCCCC(CC)COC(=O)c1ccc(O)cc1 (stereo unspecified) | inactive
41 | C(=C(c1ccccc1)c1ccccc1)c1ccccc1 | inactive

molecular target: PGR (gene 5241) (UniProt P06401); assay: TOX21_PR_BLA_Followup_Antagonist_ratio: Tox21 HEK293 Progesterone Receptor (PR) Antagonism Beta-lactamase Follow-Up Assay, Ratio (AID 2283934)
Summary of the method: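 PR-UAS-bla HEK293T cells, 3,000/well in 2% charcoal-stripped FBS, given compound plus 1nM R5020 agonist for 16 hr at 37C. Beta-lactamase FRET substrate 2 hours, ratio cleaved/uncleaved fluorescence; viability by CellTiter-Glo in same wells.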

Sequence of PGR (gene 5241) (P06401 whole entry, looked up): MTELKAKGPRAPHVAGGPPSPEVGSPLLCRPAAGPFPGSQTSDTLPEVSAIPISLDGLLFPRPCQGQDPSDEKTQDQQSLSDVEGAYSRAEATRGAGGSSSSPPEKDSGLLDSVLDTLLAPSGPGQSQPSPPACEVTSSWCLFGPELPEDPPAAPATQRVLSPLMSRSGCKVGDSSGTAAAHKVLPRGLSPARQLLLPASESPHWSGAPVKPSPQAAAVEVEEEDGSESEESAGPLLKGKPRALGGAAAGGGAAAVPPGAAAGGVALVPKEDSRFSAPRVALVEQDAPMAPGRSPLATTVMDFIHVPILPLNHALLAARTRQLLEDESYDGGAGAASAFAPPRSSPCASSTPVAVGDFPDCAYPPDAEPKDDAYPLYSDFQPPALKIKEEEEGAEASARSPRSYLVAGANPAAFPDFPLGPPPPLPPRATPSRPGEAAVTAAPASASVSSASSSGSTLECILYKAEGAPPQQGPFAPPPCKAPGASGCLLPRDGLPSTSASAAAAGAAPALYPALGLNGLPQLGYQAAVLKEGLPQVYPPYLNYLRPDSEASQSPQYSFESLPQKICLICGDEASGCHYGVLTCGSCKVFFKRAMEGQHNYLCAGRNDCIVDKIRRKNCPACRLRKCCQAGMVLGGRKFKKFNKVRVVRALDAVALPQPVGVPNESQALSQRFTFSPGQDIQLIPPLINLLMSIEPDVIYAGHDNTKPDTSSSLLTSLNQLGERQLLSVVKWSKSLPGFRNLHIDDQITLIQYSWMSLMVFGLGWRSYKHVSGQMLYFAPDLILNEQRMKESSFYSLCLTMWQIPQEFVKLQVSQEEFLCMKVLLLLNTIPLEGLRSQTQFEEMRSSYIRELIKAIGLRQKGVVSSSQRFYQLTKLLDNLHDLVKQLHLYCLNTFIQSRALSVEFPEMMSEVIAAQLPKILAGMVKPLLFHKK

Row | SMILES | outcome
42 | C[C@]12CC[C@H]3[C@@H](CCC4=CC(=O)CC[C@@H]43)[C@@H]1CC[C@@H]2OC(=O)CCc1ccco1 | inactive
43 | O=C(CBr)Nc1ccc(Cl)cc1C(=O)c1ccccc1F | inactive
44 | C[C@]12Cc3cn[nH]c3C[C@@H]1CC[C@@H]1[C@@H]2CC[C@@]2(C)[C@H]1CC[C@]2(C)O | inactive

tested on: not listed separately; assay: TOX21_PR_BLA_Followup_Agonist_viability: Viability Assessment in the Tox21 HEK293 Progesterone Receptor (PR) Agonism Beta-lactamase Follow-Up Assay (AID 2283935);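 note: signal loss means lower viability so actives are cytotoxic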
Summary of the method: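 PR-UAS-bla HEK293T cells in 2% charcoal-stripped FBS medium, plated 6 hr before compound addition, exposed 16 hr at 37C. Viability read by CellTiter-Glo ATP luminescence after 30 min at room temperature, in the same wells as the beta-lactamase readout.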

Row | SMILES | outcome
45 | C[C@]12CC[C@H]3[C@@H](CCC4=CC(=O)CC[C@@H]43)[C@@H]1CC[C@@H]2OC(=O)CCc1ccco1 | inactive
46 | O=C(CBr)Nc1ccc(Cl)cc1C(=O)c1ccccc1F | inactive
47 | C[C@]12Cc3cn[nH]c3C[C@@H]1CC[C@@H]1[C@@H]2CC[C@@]2(C)[C@H]1CC[C@]2(C)O | inactive

tested on: not listed separately; assay: TOX21_PR_BLA_Followup_Antagonist_viability: Viability Assessment in the Tox21 HEK293 Progesterone Receptor (PR) Antagonism Beta-lactamase Follow-Up Assay (AID 2283936);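 note: hits lower the luminescence signal meaning cytotoxicity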
Summary of the method: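 PR-UAS-bla HEK293T cells (3,000/well, 2% charcoal-stripped FBS) given compound plus R5020 agonist, 16 h at 37C. CellTiter-Glo added after bla read, 30 min at room temperature; luminescence loss indicates cytotoxicity.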

Row | SMILES | outcome
48 | C[C@]12CC[C@H]3[C@@H](CCC4=CC(=O)CC[C@@H]43)[C@@H]1CC[C@@H]2OC(=O)CCc1ccco1 | inactive
49 | O=C(CBr)Nc1ccc(Cl)cc1C(=O)c1ccccc1F | inactive
50 | C[C@]12Cc3cn[nH]c3C[C@@H]1CC[C@@H]1[C@@H]2CC[C@@]2(C)[C@H]1CC[C@]2(C)O | inactive

molecular target: PGR (gene 5241) (UniProt P06401); assay: TOX21_PR_LUC_Followup_Agonist: Tox21 HEK293 Progesterone Receptor (PR) Agonism Luciferase Follow-Up Assay (AID 2283937; active = hit-call score of the fitted dose curve at least 0.9, where 1 is the maximum; inactive = score below 0.9)
Summary of the method: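 HEK293-PR-A-luc cells, conditioned 5 days in 10% charcoal-stripped FBS medium, seeded 3,000/well for 5 h, then compound-treated 16 h at 37C. ONE-Glo luminescence read after 30 min at room temperature; gain of signal versus DMSO.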

Row | SMILES | AC50 | outcome
51 | C[C@]12CC[C@H]3[C@@H](CCC4=CC(=O)CC[C@@H]43)[C@@H]1CC[C@@H]2OC(=O)CCc1ccco1 | 27.5 nM (active) | 
52 | O=C(CBr)Nc1ccc(Cl)cc1C(=O)c1ccccc1F |  | inactive
53 | C[C@]12Cc3cn[nH]c3C[C@@H]1CC[C@@H]1[C@@H]2CC[C@@]2(C)[C@H]1CC[C@]2(C)O | 3480 nM (active) | 

molecular target: PGR (gene 5241) (UniProt P06401); assay: TOX21_PR_LUC_Followup_Antagonist: Tox21 HEK293 Progesterone Receptor (PR) Antagonism Luciferase Follow-Up Assay (AID 2283938);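 note: curve fitted upward as signal gain over DMSO baseline despite antagonist label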
Summary of the method: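 HEK293-PR-A-luc cells, 3,000/well, preincubated 5 h at 37C before compound addition in DMSO; 16 h compound exposure at 37C. ONE-Glo luciferase luminescence read after 30 min at room temperature, fitted relative to DMSO baseline.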

Row | SMILES | outcome
54 | C[C@]12CC[C@H]3[C@@H](CCC4=CC(=O)CC[C@@H]43)[C@@H]1CC[C@@H]2OC(=O)CCc1ccco1 | inactive
55 | O=C(CBr)Nc1ccc(Cl)cc1C(=O)c1ccccc1F | inactive
56 | C[C@]12Cc3cn[nH]c3C[C@@H]1CC[C@@H]1[C@@H]2CC[C@@]2(C)[C@H]1CC[C@]2(C)O | inactive
